Screening data as filed in PubChem BioAssay.
GAA spleen mod – qHTS Assay for Inhibitors and Activators of Human alpha-Glucosidase From Spleen Homogenate. 0.006% of 240,000 active. human spleen homogenate, 4-MU-alpha-glucoside fluorescence. Lysosomal alpha-glucosidase (Homo sapiens), P10253. Potency, µM (doses to about 79.9 µM), actives largely listed as inhibitors
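Human spleen homogenate (1 ug) incubated with compounds and 1 mM 4-methylumbelliferyl-alpha-D-glucopyranoside in pH 5.0 citrate/phosphate buffer, 37 C, 40 min. Stopped at pH 10; 4-MU fluorescence (Ex 365/Em 440 nm); AC50 by Hill fit.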
GAA inhib – qHTS Assay for Inhibitors of Human alpha-Glucosidase as a Potential Chaperone Treatment of Pompe Disease. Lysosomal alpha-glucosidase (Homo sapiens), P10253. purified human GAA, 4-MU-alpha-glucoside fluorescence. Potency, µM (top dose mostly 76.9 µM), actives largely listed as inhibitors. 0.005% of 200,000 active
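Fluorescence at Ex 365/Em 440 nm from 4-methylumbelliferone reported enzyme activity after 20 min at room temperature. Reactions used 4 nM enzyme and 400 uM substrate at pH 5.0; curves fitted with the Hill equation.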
GLA spleen mod – qHTS Assay for Inhibitors and Activators of Human alpha-Galactosidase From Spleen Homogenate; human spleen homogenate, 4MU-alpha-Gal fluorescence, 40 min; Potency, µM (highest dose often 80 µM), usual class: inhibitors; 0.008% of 240,000 active
Target sequence (P06280 32-429 limits assumed): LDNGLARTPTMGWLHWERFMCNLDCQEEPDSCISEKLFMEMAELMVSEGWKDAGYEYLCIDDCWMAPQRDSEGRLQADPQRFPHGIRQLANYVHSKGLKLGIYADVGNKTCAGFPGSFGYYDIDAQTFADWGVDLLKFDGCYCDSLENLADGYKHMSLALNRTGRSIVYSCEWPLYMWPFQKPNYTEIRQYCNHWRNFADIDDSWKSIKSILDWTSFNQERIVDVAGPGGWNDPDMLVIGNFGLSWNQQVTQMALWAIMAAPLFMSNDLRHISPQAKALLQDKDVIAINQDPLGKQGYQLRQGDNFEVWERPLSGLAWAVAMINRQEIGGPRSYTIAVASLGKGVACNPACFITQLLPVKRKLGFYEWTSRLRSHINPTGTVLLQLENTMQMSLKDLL
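Inhibition or activation of alpha-galactosidase in human spleen homogenate is scored by 4-MU fluorescence after 40 min at 37C, pH 5.0, with 1 mM substrate. AC50s come from concentration-response fitted to the Hill equation.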
N370S GC – qHTS Assay for Inhibitors and Activators of N370S glucocerebrosidase as a Potential Chaperone Treatment of Gaucher Disease; Lysosomal acid glucosylceramidase (Homo sapiens), P04062; N370S GC spleen homogenate, 4MU-glucoside fluorescence; Potency, µM (titrated, usually from 59.4 µM), usual class: inhibitors; 0.092% of 330,000 active; AID 2101, 2009
GLA inh pH 4.5 – qHTS Assay for Inhibitors of Human alpha-Galactosidase at pH 4.5 | 230,000 tested, under 10 active | purified enzyme, 4-MU-alpha-Gal fluorescence, pH 4.5 | activity change, negative = inhibition, % at 105 µM
GAA glycogen – qHTS Assay for Inhibitors and Activators of Human alpha-Glucosidase Cleavage of Glycogen | Lysosomal alpha-glucosidase (Homo sapiens), P10253 | recombinant GAA, glycogen substrate, Amplex Red glucose oxidase fluorescence | Potency, µM (highest dose often 76.4 µM), most hits filed as inhibitors | 0.38% of 300,000 active | AID 2100, 2009;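 further: the screen sought inhibitors and activators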
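Natural-substrate format: glycogen cleavage by 4 nM human enzyme, glucose read by Amplex Red coupling (Ex 573, Em 610 nm). Normalized to enzyme and no-enzyme controls.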
Each line names hits and unclear results; the compound was inactive in the other large screens. A selection: hits, their analogues and other compounds. The true share with any hit is near 0.43%. The call rests on the fitted dose curve; in most records, active means well fitted curve in the direction sought with a large enough effect; inconclusive means small, poorly fitted or top-dose-only effect, or another doubt; inactive means no such curve, though single readings can be large; an effect the other way counts as inactive or inconclusive.

O=C(NC1(C(F)(F)F)Oc2ccccc2O1)N1CCC2(CC1)OCCO2	GAA glycogen 5.6µM
CN1CCC(=O)N(CCN=[N+]=[N-])CC1	GAA glycogen 50µM (no result: GAA spleen mod, GAA inhib, GLA spleen mod, GLA inh pH 4.5)
NC1CCCC[C@H]1N (stereo partly drawn)	none (no result: GAA inhib, GLA inh pH 4.5, GAA glycogen)
O=C(NC1(C(F)(F)F)Oc2ccc(Cl)cc2O1)N1CCC2(CC1)OCCO2 (stereo not drawn)	GAA glycogen 8.9µM (no result: N370S GC)
COc1cc2c3cc1Oc1c(OC)c(OC)cc4c1[C@@H](Cc1ccc(OC(=O)c5ccc([N+](=O)[O-])cc5)c(c1)Oc1ccc(cc1)C[C@@H]3N(C)CC2)N(C)CC4	N370S GC inconclusive (no result: GAA inhib, GLA inh pH 4.5, GAA glycogen)
C[C@@H]1CC[C@@]2(OC1)O[C@H]1[C@@H](O)[C@H]3[C@@H]4CC[C@H]5C[C@@H](O[C@@H]6O[C@H](CO)[C@H](O[C@@H]7O[C@H](CO)[C@@H](O)[C@H](O[C@@H]8OC[C@@H](O)[C@H](O)[C@H]8O)[C@H]7O[C@@H]7O[C@H](CO)[C@@H](O)[C@H](O[C@@H]8O[C@H](CO)[C@@H](O)[C@H](O)[C@H]8O)[C@H]7O)[C@H](O)[C@H]6O)[C@H](O)C[C@]5(C)[C@H]4CC[C@]3(C)[C@H]1[C@@H]2C	none (no result: GAA inhib, GLA inh pH 4.5, GAA glycogen)
OC[C@@H]1[C@@H](O)[C@H](O)[C@H]2[C@@H](O)CCN21	GAA spleen mod 28µM (no result: GAA inhib, GLA inh pH 4.5, GAA glycogen)
CC(=O)[C@H]1CC[C@H]2C3CC[C@H]4C[C@](C)(O)CC[C@]4(C)C3CC[C@]12C (stereo partly drawn)	none (no result: GAA inhib, GLA inh pH 4.5, GAA glycogen)
CN1CCN(c2ccc3nccnc3c2)CC1	GAA spleen mod inconclusive, GLA spleen mod 35µM
